Assay outcomes: PubChem BioAssay, several laboratories
The list is not random: actives were taken first. Their share in the collection is about 2.3%.
IDE act: human IDE activators in live cells, primary screen, fluorescence polarization, HEK cells, FAbeta-B substrate; actives 0.073% (n = 340,000); FAbeta-B cleavage; 0% vehicle, 100% cell-free pure enzyme wells; activation, % at 5.96 µM; Insulin-degrading enzyme (Homo sapiens), P14735; AID 493087, 2011;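 active means activation above the mean of all tested compounds plus 3 SD, set per screening campaign, cut at about 17% in these data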
Target sequence (P14735 whole entry, looked up): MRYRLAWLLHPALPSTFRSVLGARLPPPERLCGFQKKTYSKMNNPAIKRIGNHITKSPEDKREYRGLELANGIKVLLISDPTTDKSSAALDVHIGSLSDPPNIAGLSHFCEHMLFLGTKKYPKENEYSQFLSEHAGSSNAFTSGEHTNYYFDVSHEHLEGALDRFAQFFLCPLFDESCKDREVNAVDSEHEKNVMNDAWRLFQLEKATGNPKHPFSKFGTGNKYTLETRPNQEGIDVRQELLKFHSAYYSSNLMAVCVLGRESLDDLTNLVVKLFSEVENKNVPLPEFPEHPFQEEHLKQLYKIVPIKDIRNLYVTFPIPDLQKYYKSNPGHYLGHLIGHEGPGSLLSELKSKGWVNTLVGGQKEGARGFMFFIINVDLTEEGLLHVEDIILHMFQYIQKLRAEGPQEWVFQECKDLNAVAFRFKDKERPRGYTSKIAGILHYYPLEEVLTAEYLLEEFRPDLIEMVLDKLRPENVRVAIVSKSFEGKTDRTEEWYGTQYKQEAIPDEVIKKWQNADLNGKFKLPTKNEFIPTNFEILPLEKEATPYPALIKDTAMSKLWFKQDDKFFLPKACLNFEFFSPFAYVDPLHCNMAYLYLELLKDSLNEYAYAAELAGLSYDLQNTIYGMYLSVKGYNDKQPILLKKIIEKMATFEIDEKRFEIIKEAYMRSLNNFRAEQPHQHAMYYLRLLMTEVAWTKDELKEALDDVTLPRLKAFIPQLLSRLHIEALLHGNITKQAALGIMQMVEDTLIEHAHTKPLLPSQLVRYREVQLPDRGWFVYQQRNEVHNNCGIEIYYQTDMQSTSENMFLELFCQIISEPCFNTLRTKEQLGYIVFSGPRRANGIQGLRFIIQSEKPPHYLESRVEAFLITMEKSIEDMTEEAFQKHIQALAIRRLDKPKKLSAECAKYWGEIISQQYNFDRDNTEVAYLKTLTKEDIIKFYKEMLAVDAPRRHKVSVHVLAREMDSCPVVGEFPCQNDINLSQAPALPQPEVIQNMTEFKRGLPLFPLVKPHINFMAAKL
Rin1-Abl PPI inh: inhibitors of Rin1-Abl protein binding, primary screen, biochemical, TR-FRET; Tyrosine-protein kinase ABL1 (Homo sapiens) + Ras and Rab interactor 1 (Homo sapiens), …; inhibition, % at 7.35 µM; actives 0.4% (n = 360,000); AID 588664, 2011; in the data active means inhibition above about 5%, passing the limit was not always enough
IDE inh: human IDE inhibitors in live cells, primary screen, fluorescence polarization, HEK cells, FAbetaB substrate; Insulin-degrading enzyme (Homo sapiens), P14735; FAbetaB cleavage; inhibition, % at 5.59 µM; actives 0.41% (n = 320,000);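 active means percent inhibition above the average of all tested compounds plus 3 SD, set per screening campaign, cut at about 16% in these data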;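 further: IDE supplied by intact live HEK cells; FP after avidin binding of uncleaved biotin substrate so inhibition keeps polarization high; 0% = DMSO wells and 100% = 60 µM reference IDE inhibitor Ii1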
Calb FLC: C. albicans growth inhibition with fluconazole, primary screen, CaCi-2 strain, Alamar Blue fluorescence. C. albicans CaCi-2 (fluconazole-resistant clinical isolate) + fluconazole, 48 h. actives 0.57% (n = 300,000). growth inhibition, % (test concentration not listed). AID 1979, 2009;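 active means growth inhibition above about 58% in most replicates, limit read from the data, passing the limit was not always enough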;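 further: all wells also contain fluconazole at 8 µg/ml as a sub-toxic cotreatment; 0% = median of DMSO wells and 100% = median of geldanamycin control wells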
TPT1 inhibitor: Candida albicans TPT1 enzyme inhibitors, primary screen, biochemical, fluorescence polarization; tRNA 2'-phosphotransferase TPT1 (Candida albicans SC5314); recombinant caTPT1, FP RNA substrate dephosphorylation; inhibition, % at 5 µM; actives 0.81% (n = 300,000); AID 1962, 2009;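 active means inhibition above the mean of all tested compounds plus 3 SD, set per screening campaign, cut at about 24% in these data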;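 further: plate controls were DMSO alone for no effect and ferristatin control at 100 nM for full effect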
Rpn11 inh: Rpn11 (PSMD14) deubiquitinase inhibitors, primary screen, biochemical, fluorescence polarization, uHTS | inhibition, % at 20 µM | human 26S proteasome, Ub4-pepOG fluorescence polarization; 20S core pre-blocked with epoxomicin | 26S proteasome non-ATPase regulatory subunit 14 (Homo sapiens), O00487 | actives 0.59% (n = 360,000);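 active means inhibition at 20 µM, scaled to each plate's controls, above about 33%, limit read from the data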
Rin1-Abl confirm: Rin1-Abl binding inhibitor retest, confirmation, biochemical, TR-FRET. shares compounds with Rin1-Abl PPI inh. purified proteins. inhibition, % at 7.35 µM. actives 49% (n = 1,300). AID 602124, 2011; in the data active means inhibition above about 6.5%
GFP quench-1: GFP fluorescence inhibitors and quenchers, artefact control for Rin1-Abl interaction inhibitor project, biochemical; shares compounds with Rin1-Abl PPI inh; inhibitors/quenchers counterscreen; inhibition, % at 6.75 µM; actives 8.5% (n = 1,300); AID 602125, 2011; in the data active means inhibition above about 6.5%;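 further: ABL1-eGFP fusion protein alone without its partner RIN1-SBP; 0% = protein with vehicle and 100% = wells lacking protein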
GFP quench DR: GFP fluorescence inhibitors and quenchers, dose response, artefact control for Rin1-Abl interaction inhibitor project, biochemical; shares compounds with Rin1-Abl PPI inh; GFP fluorescence interference/quenching counterscreen; IC50, µM; 230 tested, under 10 active; AID 602182, 2012;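 further: ABL1-eGFP fusion protein alone without its RIN1 binding partner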
GFP quench-2: GFP fluorescence inhibitors and quenchers, late-stage follow-up, artefact control for Rin1-Abl interaction inhibitor project, biochemical, dose response. AID 602397, 2012. 25 tested, under 10 active. GFP fluorescence quenching counterscreen. IC50, µM. shares compounds with Rin1-Abl PPI inh
Numbers without * were called inactive; x = no result shown. Unless noted, how the calls were made is not given here.

SMILES	IDE act	Rin1-Abl PPI inh	IDE inh	Calb FLC	TPT1 inhibitor	Rpn11 inh	Rin1-Abl confirm	GFP quench-1	others
CCC(C)NC(=O)C1CC(=O)N(CCc2ccc(F)cc2)C1 (stereo not drawn)	6	0	0	-3	1	8	x	x
O=[N+]([O-])c1nn(-c2cccc(Cl)c2)n(O)c1=NCc1cccnc1	6	0	-2	5	1	0	x	x
Nc1c(C(=O)NCc2ccco2)c2nc3ccccc3nc2n1CCc1ccccc1F	3	-1	0	1	14	33	x	x
O=C(CCN1C(=O)/C(=C\C=C\c2ccccc2)SC1=S)Nc1ccc(C(=O)O)cc1	0	-1	7	0	18	16	x	x
CC(C)C[C@H]1CN([C@@H](Cc2ccccc2)CN2CCC[C@@H]2CN2C(=O)C(=O)NC[C@@H]2Cc2ccccc2)C(=O)C(=O)N1CC1CCCCC1	x	4	x	x	x	8	x	x
CNc1ncnc2c1ncn2[C@H]1CN(Cc2ccc(-c3ccccc3)cc2)C[C@@H](CO)O1	x	9.7*	x	x	x	-4	13*	-2
O=S(=O)(O)c1cc(OS(=O)(=O)c2ccccc2)cc2ccccc12	0	1	0	-7	0	14	x	x
Cc1ccccc1C(=O)N1CCC(C(=O)N(C)CC(=O)Nc2cccc(F)c2)CC1	4	1	-1	-7	-1	-4	x	x
Nc1ccc2c(c1)C(=O)C(=O)c1ccccc1-2	-1	10*	-4	-3	3	0	5	4
CN(C)CCNc1ncnc2c1sc1nc(N3CCCC3)c3c(c12)CC(C)(C)OC3	-8	7.2*	-3	23	0	5	10*	-1
COc1ccccc1/C=[N+](\[O-])C1SC(=S)N(C)C1(C)C (stereo not drawn)	-4	6.8*	6	-10	1	8	-3	0
O=C(CC1SCCNC1=O)Nc1cccc(Cl)c1 (stereo not drawn)	1	9.6*	-3	5	0	-2	19*	0	GFP quench DR=>68
CCCNC(=O)c1cc(C2CCCCN2C(=O)c2ccc3c(c2)CCO3)on1 (stereo not drawn)	x	15*	x	x	x	-4	-3	1
O=C(Cc1ccc(NC(=O)C2CCN(C(=O)C3CCCCC3)CC2)cc1)Nc1ccc(C(=O)N2CCOCC2)cc1	0	39*	x	x	x	5	44*	0	GFP quench DR=>68;GFP quench-2=>68
COc1ccc(C=C2CCc3ccccc3C2=O)cc1	x	2	x	x	x	-1	x	x
CN1CCN(c2ccc(CNC(=O)C3Cc4c(-c5cccc(F)c5)ccnc4O3)cc2)CC1 (stereo not drawn)	x	6.5*	x	x	x	-8	5	1
CC1(Cc2ccc(OC(F)(F)F)cc2)C(=O)Nc2ccc(OC(F)(F)F)cc21 (stereo not drawn)	x	7.4*	x	x	x	-3	-2	-1
Cc1nn(-c2ccccc2)c(Cl)c1C(=O)NNC(=O)c1ccccc1O	6	-1	0	x	x	-4	x	x
O=C(C1CCN(c2nnc(N3CCCC3=O)s2)CC1)N1CCN(Cc2ccc3c(c2)OCO3)CC1	1	10*	x	x	x	3	5	-1
CCN(CC)CCNc1ncnc2c1sc1nc(N3CCCC3)c3c(c12)CC(C)(C)OC3	-1	10*	4	1	6	2	13*	-1
Cc1ccnc(NC(c2ccccc2)c2ccc3cccnc3c2O)c1 (stereo not drawn)	-1	6	x	x	x	29	x	x
COc1ccc(C(CNC(=O)COc2cc(C)ccc2Cl)N2CCCCC2)cc1 (stereo not drawn)	1	14*	-2	-1	0	2	-1	-4
O=[N+]([O-])c1ccc(NN=Cc2cccc(O)c2)nc1	4	-2	x	x	x	0	x	x
C#CCOc1ccc(/C=C2/C(=O)N(c3cccc(C(=O)O)c3)N=C2C)cc1OC	3	16*	5	7	4	-7	2	0
O=C(c1cc(COc2cccc3cccnc23)on1)N1CCC[C@H]1CO	x	54*	x	x	x	-2	50*	-1	GFP quench DR=>67;GFP quench-2=>68
SMILES	IDE act	Rin1-Abl PPI inh	IDE inh	Calb FLC	TPT1 inhibitor	Rpn11 inh	Rin1-Abl confirm	GFP quench-1	others
CC1(c2nnc(-c3ccncc3)o2)CC(c2ccc(Cl)cc2)=NO1 (stereo not drawn)	3	17*	-6	-13	-3	0	23*	-2
CN(CCc1ccccc1)C(=O)c1ccc(NC(=O)Cc2cccc(NC(=O)C3CCN(C(=O)c4ccccc4)CC3)c2)cc1	2	9.1*	x	x	x	2	9.1*	1
CCC(=O)N(c1nnc(SCC(=O)Nc2sccc2C(N)=O)s1)C1CC1	x	1	x	x	x	-2	x	x
COc1ccc(-c2cnc(C(O)c3ccc(OC)c(F)c3)[nH]2)cc1 (stereo not drawn)	x	2	x	x	x	-1	x	x
OC[C@@H]1CN(Cc2ccc(Cl)cc2)C[C@H](n2cnc3c(NC4CCC4)ncnc32)O1	x	12*	x	x	x	6	9.4*	-1
Cc1ccccc1CN1C(=O)C(C)S/C1=N/N=C/c1ccco1 (stereo not drawn)	-4	-2	0	-11	2	1	x	x
COc1cc(OC)cc(OC(=O)C2CCN(C3=NS(=O)(=O)c4ccccc43)CC2)c1	5	2	-3	x	x	7	x	x
CN1CCN(C(c2ccccc2)c2ccc(Cl)cc2)CC1 (stereo not drawn)	4	1	0	x	-1	-5	x	x
CCNc1ncnc2c1cnn2C	-4	-1	-3	-23	1	0	x	x
COc1ccc(C)cc1S(=O)(=O)n1nc(C)cc1C	6	8.4*	4	-9	0	-4	-3	2
